MCL1 BIM primary: inhibitors of MCL1 binding to BIM-BH3, primary screen, biochemical, fluorescence polarization | inhibition, % at 10.9 µM | Induced myeloid leukemia cell differentiation protein Mcl-1 (Homo sapiens), Q07820 | hit rate 0.68% among 320,000 | GST-MCL1 / FITC-Bim-BH3 fluorescence polarization;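 active = inhibition above the mean inhibition of all tested compounds plus 3 SD, set per campaign, cut at about 40% in these data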;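 note: 0% = DMSO wells and 100% = unlabeled Bim-BH3 peptide control; higher means more loss of mP so more displacement of Bim peptide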
BCLXL inh: inhibitors of human Bcl-xL, primary screen, biochemical, fluorescence polarization, HTS; GST-Bcl-xL / FITC-Bim BH3 peptide fluorescence polarization; inhibition, % at 10.9 µM; hit rate 0.7% among 320,000;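 active = inhibition above the mean of all tested compounds plus 3 SD, cutoff set per campaign, cut at about 30% in these data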;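 note: 0% = DMSO wells and 100% = unlabeled Bim-BH3 peptide competitor; inhibitors lower millipolarization by displacing the labeled peptide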
Target sequence (Q07817 whole entry, looked up): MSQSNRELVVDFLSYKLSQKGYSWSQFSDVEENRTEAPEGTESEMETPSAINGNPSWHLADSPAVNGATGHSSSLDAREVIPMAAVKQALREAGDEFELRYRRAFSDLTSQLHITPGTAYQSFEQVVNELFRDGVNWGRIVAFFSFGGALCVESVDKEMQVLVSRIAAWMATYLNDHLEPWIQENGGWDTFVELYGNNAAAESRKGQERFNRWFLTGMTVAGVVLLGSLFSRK
GLD-1 TGE inh: GLD-1/TGE RNA complex disruptors, primary screen, biochemical, fluorescence polarization. Female germline-specific tumor suppressor gld-1 (Caenorhabditis elegans), Q17339. purified GLD-1 + fluorescein TGE RNA. inhibition, % at 5.96 µM. hit rate 0.44% among 320,000. AID 2280, 2010;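 active = percent inhibition above a per-plate cutoff, the plate mean of test compounds plus 3 SD, cut at about 30% in these data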;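 note: 0% = DMSO wells with GLD-1 and probe and 100% = wells lacking GLD-1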
MEX-5 binding: MEX-5 zinc finger RNA-binding disruptors – biochemical, C. elegans, fluorescence polarization, MLPCN library, primary screen | hit rate 0.38% among 300,000 | Zinc finger protein mex-5 (Caenorhabditis elegans), Q9XUB2 | activity score (negative = inhibition of binding), % at 10 µM | AID 1832, 2009 | MEX-5/FITC-TCR2 RNA binding; stronger effect = lower value;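 active = inhibition past about -25% in most replicates, and total fluorescence under double the plate's negative control median, limit read from the data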;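 note: 0% = DMSO and -100% = 5 µM competing unlabeled TCR2 RNA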
EBV gp42 inh: Epstein-Barr virus gp42 inhibitors, primary screen, biochemical, uHTS, fluorescence polarization; AID 1085, 2008; Fluorescence polarization binding assay, mP read-out; hit rate 0.42% among 220,000; inhibition, % (tested at 21.74 µM); in the data active = inhibition above about 50%
Target sequence (Q1HVG2 whole entry, looked up): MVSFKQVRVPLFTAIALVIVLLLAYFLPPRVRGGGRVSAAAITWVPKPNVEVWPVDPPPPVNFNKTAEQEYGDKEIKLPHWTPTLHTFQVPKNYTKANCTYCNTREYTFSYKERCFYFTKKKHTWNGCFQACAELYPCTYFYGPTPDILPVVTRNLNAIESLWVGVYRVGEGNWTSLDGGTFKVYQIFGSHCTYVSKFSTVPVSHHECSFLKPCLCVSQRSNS
Starred values were filed as active, the others as inactive. Hits are enriched below; roughly 1.3% of the tested compounds scored in any of these assays.

CCN(CC)c1ccc(C2Nc3cccc4cccc(c34)N2)cc1 was read as MCL1 BIM primary 6, BCLXL inh 4, GLD-1 TGE inh 1 and MEX-5 binding -2.
Screening COc1ccccc1NC(=O)/C(C#N)=C/c1cc([N+](=O)[O-])ccc1N1CCCC1 returned MCL1 BIM primary -45, BCLXL inh -20, GLD-1 TGE inh -20, MEX-5 binding -83* and EBV gp42 inh 161*.
For COc1ccc(C2C(C#N)=C(N)OC3=C2C(=O)CC(C)(C)C3)cc1 (centres undefined) the results were MCL1 BIM primary -3, BCLXL inh 51*, GLD-1 TGE inh 6, MEX-5 binding 0 and EBV gp42 inh -7.
`Cc1nnc(NC(=O)CSc2nnc(Cc3cccn3C)n2-c2cccc(C)c2C)s1` gave MCL1 BIM primary -2, BCLXL inh 104*, GLD-1 TGE inh -4, MEX-5 binding 0 and EBV gp42 inh -16.
`O=C(NCCNC(=O)c1cc(OCC(F)(F)F)ccc1OCC(F)(F)F)Nc1ccccc1` gave MCL1 BIM primary 2, BCLXL inh -1, GLD-1 TGE inh 3, MEX-5 binding 5 and EBV gp42 inh -30.
For CCOC(=O)N1CCC(Nc2nc3ccccc3nc2NS(=O)(=O)c2ccc(Cl)cc2)CC1 the results were MCL1 BIM primary 12, BCLXL inh 11, GLD-1 TGE inh 5, MEX-5 binding 1 and EBV gp42 inh 54*.
`CC(=O)NCCNc1ccc([N+](=O)[O-])cc1C#N` gave MCL1 BIM primary -1, BCLXL inh 2, GLD-1 TGE inh 3, MEX-5 binding -41* and EBV gp42 inh 4.
For CC(C)c1cc(=O)oc2c3c4c(cc12)CCCN4CCC3 the results were MCL1 BIM primary 18, BCLXL inh 26, GLD-1 TGE inh 44*, MEX-5 binding -7 and EBV gp42 inh 51*.
Screening COC(=O)CCCC1=CC2=CC(=O)C(C)(OC(=O)c3cccs3)C(=O)C2=CN1c1ccccc1 (centres undefined) returned MCL1 BIM primary 16, BCLXL inh 17, GLD-1 TGE inh 15 and MEX-5 binding -7.
`CC1(C)CC(=O)C2=C(C1)OC(N)=C([N+](=O)[O-])C2c1ccc(C#N)s1` (centres undefined) gave MCL1 BIM primary 13, BCLXL inh 7, GLD-1 TGE inh 8, MEX-5 binding -2 and EBV gp42 inh 12.
Screening N=c1oc2c3c4c(cc2cc1C(=O)Nc1ccccc1)CCCN4CCC3 returned MCL1 BIM primary 191*, BCLXL inh 165*, GLD-1 TGE inh 88*, MEX-5 binding inconclusive and EBV gp42 inh -67.
CC(C)(O)C(=O)NNC(=S)NCc1ccco1 was read as MCL1 BIM primary 6, BCLXL inh 2, GLD-1 TGE inh -2, MEX-5 binding -32* and EBV gp42 inh -12.
`Cc1cccc(Nc2c([N+](=O)[O-])ccc3nonc23)c1C` gave MEX-5 binding 2.
CN1C(=O)/C(=C\c2ccc(N(C)C)cc2)OC1=S was read as MEX-5 binding -89*.
For Oc1cc2c(cc1O)C(c1ccccc1)CNCC2 (centres undefined) the results were MCL1 BIM primary 13, BCLXL inh 19, GLD-1 TGE inh 1 and MEX-5 binding -30*.
`COC(=O)C1=C(C)N(C)C(=O)NC1c1cc2c(cc1Br)OCO2` (centres undefined) gave MCL1 BIM primary 0, BCLXL inh 2, GLD-1 TGE inh 3 and MEX-5 binding -2.
Cc1ccc2c(c1)N(CC(=O)NC1CCC(C)CC1)C(=O)c1cccnc1O2 (centres undefined) was read as MCL1 BIM primary 9, BCLXL inh 4, GLD-1 TGE inh -1 and MEX-5 binding -1.
For COc1cc(C(c2c(C(=O)O)[nH]c3ccccc23)c2c(C(=O)O)[nH]c3ccccc23)ccc1OCc1ccccc1 the results were MCL1 BIM primary 68*, BCLXL inh 3, GLD-1 TGE inh 0 and MEX-5 binding inconclusive.
`Cc1cccn2c(=O)c(C=C(C#N)C#N)c(N3CCN(c4cccc(Cl)c4)CC3)nc12` gave MCL1 BIM primary 43*, BCLXL inh 39*, GLD-1 TGE inh 20 and MEX-5 binding -1.
Nc1cccc2nsnc12 was read as MCL1 BIM primary 2, BCLXL inh 6, GLD-1 TGE inh 9, MEX-5 binding 0 and EBV gp42 inh -6.
For Oc1[nH]c2ccccc2c1N=NC(=S)N1CCOCC1 the results were MCL1 BIM primary 7, BCLXL inh 0, GLD-1 TGE inh -2, MEX-5 binding -41* and EBV gp42 inh -7.
For COc1cccc(-n2ccnc2SCC(=O)Nc2nccs2)c1 the results were MCL1 BIM primary -5, BCLXL inh 4, GLD-1 TGE inh 104*, MEX-5 binding -1 and EBV gp42 inh -18.
Nc1nc(-c2ccccc2)c(N=Nc2cccc3ccccc23)s1 was read as MCL1 BIM primary 1, BCLXL inh 6, GLD-1 TGE inh 3, MEX-5 binding 1 and EBV gp42 inh -11.
Screening CC(C)C(NC(=O)/C(=C/c1ccco1)NC(=O)c1ccc(Br)o1)C(=O)O (centres undefined) returned MCL1 BIM primary 45*, BCLXL inh 35*, GLD-1 TGE inh 16 and MEX-5 binding -4.
For O=C(Nc1ccccc1-c1ccccc1)c1ccccc1 the results were MCL1 BIM primary -1, BCLXL inh -3, GLD-1 TGE inh 4 and MEX-5 binding 1.
For O=C(COC(=O)c1cccs1)NCc1ccco1 the results were MCL1 BIM primary 7, BCLXL inh 4, GLD-1 TGE inh 1 and MEX-5 binding -2.
Screening Cc1nn(-c2ccc(F)cc2)c(-n2cccc2)c1C(=O)N1CCN(C(=O)c2ccco2)CC1 returned MCL1 BIM primary 4, BCLXL inh 7, GLD-1 TGE inh -5 and MEX-5 binding 3.
`N#Cc1c(C#N)c(O)c2ccccc2c1O` gave MCL1 BIM primary 44*, BCLXL inh 45*, GLD-1 TGE inh 16, MEX-5 binding -23 and EBV gp42 inh 68*.
`Cc1cc(C)cc(OCC(=O)NNC(=O)CCC(=O)NCc2ccccc2)c1` gave MCL1 BIM primary 0, BCLXL inh -2, GLD-1 TGE inh 12, MEX-5 binding -1 and EBV gp42 inh -16.
For O=C(CN1CCC(NC(=O)C2CCCCC2)CC1)NCc1ccco1 the results were MCL1 BIM primary 4, BCLXL inh 7, GLD-1 TGE inh 2, MEX-5 binding 4 and EBV gp42 inh -4.
Screening Cc1ccc(Oc2ccc(NS(=O)(=O)c3cccc(C(=O)O)c3)cc2)cc1 returned GLD-1 TGE inh 4.

Bioassay records (PubChem BioAssay)
